Data from PubChem BioAssay (NCATS).
A number with no mark means an inactive call. Records with an inconclusive call do not appear. Entries that show only a call come without a potency. Activity calls are given as the source filed them. Unless noted, calls follow the shape of the dose curve; as a rule, active = well fitted curve in the direction sought with a large enough effect; inconclusive = small, poorly fitted or top-dose-only effect, or another doubt; inactive = no such curve, though single readings can be large; an effect the other way counts as inactive or inconclusive.

What was measured:
[1] = target: Rap guanine nucleotide exchange factor 3 (Homo sapiens) (UniProt O95398); test: Confirmatory qHTS for antagonist of cAMP-regulated guanine nucleotide exchange factor 3 (EPAC1) (AID 1645880); also: nearly all actives have a fitted effect of over 55% in size
Sequence of Rap guanine nucleotide exchange factor 3 (Homo sapiens) (O95398 whole entry, looked up): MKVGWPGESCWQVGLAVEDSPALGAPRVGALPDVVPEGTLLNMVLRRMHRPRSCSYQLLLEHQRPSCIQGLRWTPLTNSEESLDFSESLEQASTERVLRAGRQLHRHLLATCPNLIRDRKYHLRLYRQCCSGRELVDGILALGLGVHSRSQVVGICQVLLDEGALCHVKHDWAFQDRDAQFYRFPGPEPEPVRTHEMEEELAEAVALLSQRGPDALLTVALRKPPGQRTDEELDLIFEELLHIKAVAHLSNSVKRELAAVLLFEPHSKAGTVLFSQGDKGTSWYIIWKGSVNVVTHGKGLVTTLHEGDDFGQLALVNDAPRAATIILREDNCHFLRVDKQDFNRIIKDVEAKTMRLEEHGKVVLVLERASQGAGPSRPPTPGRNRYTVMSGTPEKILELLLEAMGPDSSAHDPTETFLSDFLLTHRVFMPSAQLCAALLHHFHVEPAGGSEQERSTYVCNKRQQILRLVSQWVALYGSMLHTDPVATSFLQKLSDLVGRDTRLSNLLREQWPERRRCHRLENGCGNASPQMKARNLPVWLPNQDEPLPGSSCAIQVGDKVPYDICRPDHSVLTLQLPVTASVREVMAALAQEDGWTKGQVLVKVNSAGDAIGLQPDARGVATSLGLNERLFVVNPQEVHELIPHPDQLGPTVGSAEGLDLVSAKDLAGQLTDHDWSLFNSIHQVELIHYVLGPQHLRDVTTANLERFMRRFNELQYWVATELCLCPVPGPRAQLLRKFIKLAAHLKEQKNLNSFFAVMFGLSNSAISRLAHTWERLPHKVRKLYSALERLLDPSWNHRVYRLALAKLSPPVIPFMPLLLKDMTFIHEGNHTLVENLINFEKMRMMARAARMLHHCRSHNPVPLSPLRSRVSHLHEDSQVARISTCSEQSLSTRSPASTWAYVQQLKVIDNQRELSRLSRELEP
In short: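 Nucleotide exchange uses 100 nM EPAC1, 250 nM RAP1B-BODIPY-GDP and 50 uM GDP, with compounds in a concentration-titration series. After 5 min at room temperature, fluorescence (480 nm ex/540 nm em) is read every 5 min for 30 min. Data are normalized to control ATA and DMSO.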

[2] = target: Rap guanine nucleotide exchange factor 3 (Homo sapiens) (UniProt O95398); test: Confirmatory qHTS for agonist of cAMP-regulated guanine nucleotide exchange factor 3 (EPAC1) (AID 1645881); also: nearly all actives have a fitted effect of over 75% in size; also: potency is read from the fitted curve at half-maximal effect;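 as to activation: EPAC1 catalysed release of BODIPY-GDP from Rap1B seen as fluorescence loss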
[3] = target: Rap guanine nucleotide exchange factor 4 (Homo sapiens) (UniProt Q8WZA2); test: Confirmatory qHTS for agonist of cAMP-regulated guanine nucleotide exchange factor 4 (EPAC2) (AID 1645884);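 also: nucleotide exchange releases bodipy-GDP from Rap1 and this lowers its fluorescence; nearly all actives have a fitted effect of over 65% in size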
Sequence of Rap guanine nucleotide exchange factor 4 (Homo sapiens) (Q8WZA2 whole entry, looked up): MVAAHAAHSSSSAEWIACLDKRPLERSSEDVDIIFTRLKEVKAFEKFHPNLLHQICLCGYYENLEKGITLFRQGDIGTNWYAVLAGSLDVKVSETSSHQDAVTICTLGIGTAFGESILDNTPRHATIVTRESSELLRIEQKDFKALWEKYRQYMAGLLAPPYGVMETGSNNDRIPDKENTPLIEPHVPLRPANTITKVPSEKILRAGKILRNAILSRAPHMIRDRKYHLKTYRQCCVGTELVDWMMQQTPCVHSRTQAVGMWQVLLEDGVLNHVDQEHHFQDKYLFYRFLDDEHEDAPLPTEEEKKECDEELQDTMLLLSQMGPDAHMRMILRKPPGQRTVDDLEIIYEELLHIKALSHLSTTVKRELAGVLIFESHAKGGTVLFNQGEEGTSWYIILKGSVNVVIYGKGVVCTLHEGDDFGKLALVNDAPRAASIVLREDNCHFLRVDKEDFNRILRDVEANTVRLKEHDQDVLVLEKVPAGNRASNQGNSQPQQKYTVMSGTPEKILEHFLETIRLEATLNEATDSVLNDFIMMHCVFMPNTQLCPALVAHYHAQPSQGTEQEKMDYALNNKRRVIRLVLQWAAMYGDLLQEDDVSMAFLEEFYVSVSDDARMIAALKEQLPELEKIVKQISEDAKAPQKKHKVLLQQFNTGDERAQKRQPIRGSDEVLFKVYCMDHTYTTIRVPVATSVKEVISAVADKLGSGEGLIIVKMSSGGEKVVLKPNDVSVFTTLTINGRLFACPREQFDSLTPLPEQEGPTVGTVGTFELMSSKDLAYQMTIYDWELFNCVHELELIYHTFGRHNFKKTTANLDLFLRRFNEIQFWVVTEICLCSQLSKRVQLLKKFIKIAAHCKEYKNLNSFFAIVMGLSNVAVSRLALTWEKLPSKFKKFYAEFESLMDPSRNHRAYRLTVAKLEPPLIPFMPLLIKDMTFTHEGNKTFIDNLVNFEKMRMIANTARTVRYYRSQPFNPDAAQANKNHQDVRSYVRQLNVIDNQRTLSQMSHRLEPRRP

[4] = target: Rap guanine nucleotide exchange factor 4 (Homo sapiens) (UniProt Q8WZA2); test: Confirmatory qHTS for antagonist of cAMP-regulated guanine nucleotide exchange factor 4 (EPAC2) (AID 1645885); also: nearly all actives have a fitted effect of over 25% in size
[5] = target: Rap guanine nucleotide exchange factor 3 (Homo sapiens) (UniProt O95398); test: Counterscreen qHTS for antagonist of cAMP-regulated guanine nucleotide exchange factor 3 (EPAC1) (AID 1645888);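 also: fluorescence loss as bound BODIPY-GDP is released from Rap1B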
In short: (§1)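 Rap1B-BODIPY-GDP 250 nM + GDP 50 uM; cpds 7-pt, final 9.74 nM–152 uM (activator mode) or from 7.32 nM upwards (inhibitor mode); RT; FI 480/540 nm at 5 and 30 min, then ± cAMP, reread.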

[6] = target: Rap guanine nucleotide exchange factor 3 (Homo sapiens) (UniProt O95398); test: Counterscreen qHTS for agonist of cAMP-regulated guanine nucleotide exchange factor 3 (EPAC1) (AID 1645889); also: nearly all actives have a fitted effect of over 40% in size
In short: as §1

[7] = AP1 Signaling Pathway (AID 357; active = well fitted curve in either direction with a large enough effect, not every such curve was filed as active)
In short: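 ME-180 cells with beta-lactamase reporter under AP-1 response element, stimulated with EC50 EGF; compounds tested in titration series, 5 h at 37 °C. CCF4 substrate added 2.5 h at room temperature; 460/530 nm emission ratio gave %activity and AC50.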

[8] = NFAT Signaling Pathway (AID 444; active = well fitted curve in either direction with a large enough effect, not every such curve was filed as active;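 also: carbachol stimulus at about its EC50 of 1 µM final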); conditions: Jurkat NFAT-bla M1, carbachol, beta-lactamase ratio, 5 h; at 17.2 µM (top of the series)
In short: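 Read-out: CCF4 FRET ratio (460 nm/530 nm) after 1 h RT dye loading, used for %activity and AC50 from titration series. Cells: Jurkat NFAT-β-lactamase/M1 line, treated with compound plus 1 uM carbachol for 5 h, 37 °C.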

[9] = target: Glucocorticoid receptor (Homo sapiens) (UniProt P04150); test: GR-GFP Redistribution (AID 450;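 active = compounds whose dose series gives a full or clear partial fitted curve of increased nuclear translocation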; also: potency is read from the fitted curve at half-maximal effect); conditions: U2OS GR-GFP nuclear translocation, laser cytometry, 2 h
Sequence of Glucocorticoid receptor (Homo sapiens) (P04150 whole entry, looked up): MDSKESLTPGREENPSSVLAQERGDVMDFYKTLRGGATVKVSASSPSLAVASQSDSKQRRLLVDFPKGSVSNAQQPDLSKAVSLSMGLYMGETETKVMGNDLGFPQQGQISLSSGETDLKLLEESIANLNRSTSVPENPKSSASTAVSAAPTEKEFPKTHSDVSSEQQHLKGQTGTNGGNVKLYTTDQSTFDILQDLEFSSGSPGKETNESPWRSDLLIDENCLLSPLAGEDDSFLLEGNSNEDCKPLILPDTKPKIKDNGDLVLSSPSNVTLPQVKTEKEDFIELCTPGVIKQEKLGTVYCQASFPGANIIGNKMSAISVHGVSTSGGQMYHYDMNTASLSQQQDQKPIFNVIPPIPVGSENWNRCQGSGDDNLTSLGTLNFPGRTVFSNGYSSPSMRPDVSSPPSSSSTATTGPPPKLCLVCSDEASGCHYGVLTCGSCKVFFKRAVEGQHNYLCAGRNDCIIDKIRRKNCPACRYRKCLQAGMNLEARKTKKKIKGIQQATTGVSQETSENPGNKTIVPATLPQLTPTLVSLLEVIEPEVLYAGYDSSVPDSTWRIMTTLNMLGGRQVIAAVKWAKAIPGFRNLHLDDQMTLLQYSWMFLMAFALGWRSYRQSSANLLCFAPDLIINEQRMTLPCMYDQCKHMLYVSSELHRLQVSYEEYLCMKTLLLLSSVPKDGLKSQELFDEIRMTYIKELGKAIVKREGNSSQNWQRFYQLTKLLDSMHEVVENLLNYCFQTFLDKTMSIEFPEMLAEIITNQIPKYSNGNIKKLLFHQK

Structure (SMILES) | Potency [1] | Potency [2] | Potency [3] | Potency [4] | outcome [5] | Potency [6] | outcome [7] | activity change, negative = inhibition [8] | Potency [9] | activation [3] | activity change, negative = inhibition [4] | activity change, negative = inhibition [5]
COC(=O)C1=C(c2ccc3ccccc3c2)C[C@@H]2CC[C@H]1N2C(=O)NC1CC1 | inactive | inactive | inactive | inactive | inactive | inactive |  |  |  |  |  | 
CCN(CC)c1ccc(N=Cc2c(O)n(-c3cc(OC)ccc3OC)c(=O)[nH]c2=O)cc1 | inactive | 70.8 µM (active) |  |  |  |  | inactive | -6.84% | > 20.6 µM | 4.47% [at 17.1 µM, percent relative to cAMP agonist control] | -9.2% [at 12.7 µM] | -4.74% [at 30.8 µM]
